What follows are sequences tested on PPARg:RXRa 90nM:30nM, anti-RXR (NR concentration 90 nM, RXRa partner concentration 30 nM) (assay: PBM binding z-score (relative to random genomic background probes); higher = stronger binding; sequences stand for … in GC…GCGATTGACAGCGTAGAATGAAGG).
Procedure, shortened: (§1)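 Custom Agilent 4×180K protein-binding microarrays carried double-stranded probes, each with a 34-nt variable region. These regions held direct-repeat seeds, single-nucleotide variants, half-site ablations and random human genomic background sequences. Ligand-free nuclear receptor dimers were incubated on the arrays for 1 h, antibodies against each partner (one per run) detected binding, and scanned fluorescence was regression-normalized. Binding z-scores take the random background probes as reference.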
With TCTCGGAGGACACGATGGTCAGAGCTTTCCAGAG the PBM binding z-score was 1.07. GCTTACGGATCAAAGGTTATAGCATGAATAGAAT showed a PBM binding z-score of 7.07. In the case of CTACCAAGGTGAACAAGGTCGTCGATTACTATTC, the PBM binding z-score is reported as 0.943. AATACAGGGTCATCGTAGGCCAGTGTACGCACAG was tested, and the PBM binding z-score was 4.66. CCTGCTAGGTCATGGTCAGATAATCTACAGTATG was tested, and the PBM binding z-score was 1.95. CGAACTAGGTCAAAGGTCAAAGTCGAGCCAACCA showed a PBM binding z-score of 14. With AATACAGGGTCATTGTAGGCCAGAGTACGCACAG the PBM binding z-score was 4.29. Work on AGAATGAGGTTATACGTAGATCAGGGATGAAAGT yielded a PBM binding z-score of 1.73. For ATCGAAAGGTCGAGGTGAGTTTAGAGAAAGGGAA, the PBM binding z-score was 2.57. Work on TGAATGAGGTGATAAGATCAGGGAACGTTGCAAA yielded a PBM binding z-score of 0.92. ATCGAAAGGTCGAAGGTTAGTATACCCACCCGAA gave a PBM binding z-score of 4.28. For TCATATAGGTAAAGGGTGAAAGTCGGTGTGGTAA, the PBM binding z-score was 7.63. For CCTTACGGGTCAAGGTTATAGCGCGGGTGGTACG, the PBM binding z-score was 3.35. Sequence CATCCAAGGTCAGAGAGGTCAGTGAATGCCGAGT has a PBM binding z-score of 2.83. With CCTTACGGGGCACTGACAGGTTATAGCATTTGGA the PBM binding z-score was -0.232. TGAATGAGGTTAAAAATCAGGGAACGTGGCGTCG was tested, and the PBM binding z-score was 1.77. With TTACCAAGGTGAAAGGTTGTTGATGCACGCCTTG the PBM binding z-score was 6.25. Work on CCTAGCAGGCCCGGGTCACTCAAGCATTTCGCTT yielded a PBM binding z-score of 0.0676. AGTCAAAGTTCACCAGGTAACGTAAGATTCAGCT showed a PBM binding z-score of 6.1. Sequence TCTTGTAGATCAAGCCGGTTAAGAAAGCCTGAGT has a PBM binding z-score of 1.97. TCGAGTAGGTTAGGGGCCTTCAGAATGGCGTCGA gave a PBM binding z-score of 2.03. In the case of GCTGGGAGGACAAGGTCAGAGCTTTGTCCGTAGA, the PBM binding z-score is reported as 0.699. Sequence CCTTAAGGGTCAAGGTTATAGCACGGGTGGTACG has a PBM binding z-score of 4.78. GCGAGCAGGCCATTTGGGTCACTCAATGACGGGC was tested, and the PBM binding z-score was 0.0983. Work on CGAACTAGGTCATCTAGGACAGTGAATACATTGA yielded a PBM binding z-score of 5.7. In the case of CCAGACAGGTGAAAGGTACCTCAGTCTGGTACGC, the PBM binding z-score is reported as 4.17. GCAGACAGGTAAAACGCAGGTAACTCAGGGTGGC was tested, and the PBM binding z-score was -0.835. Work on CCTCGCAGGCCAATCTGGGTCACTCAAGGCTTGA yielded a PBM binding z-score of 1.3. GGAACGAGGGCATTCTAGTTGATAGCATGGCGAT showed a PBM binding z-score of 0.231. CCTACTAGGCCATTCAGAGGTCATTGATCATATG gave a PBM binding z-score of 3.08. Sequence AGAACGACGGCACGCTGAGTTGATAGCAGAGTAG has a PBM binding z-score of -0.753. TCTGCTAGGTTAGTTGGTCAGCTAACGAGCTGCC showed a PBM binding z-score of 0.973. ATCTCTAGGTAACAAGTTCAGTGTAAGAGAGGAC was tested, and the PBM binding z-score was 1.48. For ATCGAAAGGTCGTGAGGTGAGTAGACAGAAAGGC, the PBM binding z-score was 3.08. For CCTACTGGGCCACGAAAGCTCATTGATTCAGTGA, the PBM binding z-score was 0.162. For AGAACGAGGGCAATGAGTTGATGGCACGGGTGGC, the PBM binding z-score was 0.238. For CCTACTGGGCCAAGGTTATTGATCAGTCAAAGCA, the PBM binding z-score was 2.48. With CCTTACGGGTCAAGGTTTTAGCACGGGTGGTACG the PBM binding z-score was 3.33. For TCTTGTAGACCAATAGAGGTTAAGAAAGTGCGCT, the PBM binding z-score was 1.93. ACAGACAGGTGAGTGAAGGTAACTTAGCTGGACG was tested, and the PBM binding z-score was -0.0872.

What follows are sequences tested on PPARg:RXRa DBDmut IVT, anti-RXR (DBD mutation: RXRa K156A/R161A, NR concentration 270 nM, RXRa partner concentration 90 nM) in the same assay as above.
Procedure, shortened: as §1
For TCTCGGAGGACACGATGGTCAGAGCTTTCCAGAG, the PBM binding z-score was 1.01. In the case of GCTTACGGATCAAAGGTTATAGCATGAATAGAAT, the PBM binding z-score is reported as -0.119. In the case of CTACCAAGGTGAACAAGGTCGTCGATTACTATTC, the PBM binding z-score is reported as 2.69. With AATACAGGGTCATCGTAGGCCAGTGTACGCACAG the PBM binding z-score was 2.67. CCTGCTAGGTCATGGTCAGATAATCTACAGTATG gave a PBM binding z-score of 4.17. Work on CGAACTAGGTCAAAGGTCAAAGTCGAGCCAACCA yielded a PBM binding z-score of 8.51. Sequence AATACAGGGTCATTGTAGGCCAGAGTACGCACAG has a PBM binding z-score of 2.56. In the case of AGAATGAGGTTATACGTAGATCAGGGATGAAAGT, the PBM binding z-score is reported as 3.98. Sequence ATCGAAAGGTCGAGGTGAGTTTAGAGAAAGGGAA has a PBM binding z-score of 0.367. TGAATGAGGTGATAAGATCAGGGAACGTTGCAAA was tested, and the PBM binding z-score was 1.64. ATCGAAAGGTCGAAGGTTAGTATACCCACCCGAA gave a PBM binding z-score of 0.165. For TCATATAGGTAAAGGGTGAAAGTCGGTGTGGTAA, the PBM binding z-score was 4.48. With CCTTACGGGTCAAGGTTATAGCGCGGGTGGTACG the PBM binding z-score was 2.04. With CATCCAAGGTCAGAGAGGTCAGTGAATGCCGAGT the PBM binding z-score was 2.91. CCTTACGGGGCACTGACAGGTTATAGCATTTGGA gave a PBM binding z-score of 1.49. Work on TGAATGAGGTTAAAAATCAGGGAACGTGGCGTCG yielded a PBM binding z-score of 1.43. With TTACCAAGGTGAAAGGTTGTTGATGCACGCCTTG the PBM binding z-score was 2.7. CCTAGCAGGCCCGGGTCACTCAAGCATTTCGCTT was tested, and the PBM binding z-score was -0.956. AGTCAAAGTTCACCAGGTAACGTAAGATTCAGCT was tested, and the PBM binding z-score was 1.37. TCTTGTAGATCAAGCCGGTTAAGAAAGCCTGAGT gave a PBM binding z-score of 1.95. Work on TCGAGTAGGTTAGGGGCCTTCAGAATGGCGTCGA yielded a PBM binding z-score of 1.32. Sequence GCTGGGAGGACAAGGTCAGAGCTTTGTCCGTAGA has a PBM binding z-score of 0.282. CCTTAAGGGTCAAGGTTATAGCACGGGTGGTACG gave a PBM binding z-score of 2.34. Sequence GCGAGCAGGCCATTTGGGTCACTCAATGACGGGC has a PBM binding z-score of 0.844. In the case of CGAACTAGGTCATCTAGGACAGTGAATACATTGA, the PBM binding z-score is reported as 8.06. Sequence CCAGACAGGTGAAAGGTACCTCAGTCTGGTACGC has a PBM binding z-score of 1.66. Sequence GCAGACAGGTAAAACGCAGGTAACTCAGGGTGGC has a PBM binding z-score of -0.691. Work on CCTCGCAGGCCAATCTGGGTCACTCAAGGCTTGA yielded a PBM binding z-score of 3.89. GGAACGAGGGCATTCTAGTTGATAGCATGGCGAT was tested, and the PBM binding z-score was 3.02. CCTACTAGGCCATTCAGAGGTCATTGATCATATG showed a PBM binding z-score of 5.98. Work on AGAACGACGGCACGCTGAGTTGATAGCAGAGTAG yielded a PBM binding z-score of -0.407. With TCTGCTAGGTTAGTTGGTCAGCTAACGAGCTGCC the PBM binding z-score was 1.37. ATCTCTAGGTAACAAGTTCAGTGTAAGAGAGGAC was tested, and the PBM binding z-score was 3.42. In the case of ATCGAAAGGTCGTGAGGTGAGTAGACAGAAAGGC, the PBM binding z-score is reported as 0.467. CCTACTGGGCCACGAAAGCTCATTGATTCAGTGA showed a PBM binding z-score of 5.87. Sequence AGAACGAGGGCAATGAGTTGATGGCACGGGTGGC has a PBM binding z-score of 3.36. CCTACTGGGCCAAGGTTATTGATCAGTCAAAGCA showed a PBM binding z-score of 3.46. In the case of CCTTACGGGTCAAGGTTTTAGCACGGGTGGTACG, the PBM binding z-score is reported as 2.52. TCTTGTAGACCAATAGAGGTTAAGAAAGTGCGCT gave a PBM binding z-score of 2.08. ACAGACAGGTGAGTGAAGGTAACTTAGCTGGACG was tested, and the PBM binding z-score was 0.507.

Reference: the supplement of paper PMC6555819
